Source: PubChem (National Center for Advancing Translational Sciences (NCATS))
Hits are enriched below; roughly 7.5% of the tested compounds scored in any of these assays.
RORgamma inh – ROR gamma (mouse) transcription inhibition; Drosophila S2 Gal4-RORgamma UAS-luciferase reporter, 20 h; P51450; Potency, µM (series often up to 53.6 µM), for the others: at the highest dose activity change, negative = inhibition, usual class: inhibitors; 310,000 compounds, 5.4% hits; AID 2551; also: potency is read from the fitted curve at half-maximal effect; nearly all actives have a fitted effect of over 60% in size
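Compounds are pin-transferred onto Drosophila Schneider cells expressing a copper-inducible Gal4–ROR gamma transactivation domain fusion. After 1 hr, copper sulfate is added to 700 uM final; luciferase is read 20 hr later.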
TSHR antagonist – human thyrotropin receptor antagonism. P16473. TSHR-expressing cells, TSH-stimulated cAMP HTRF, 2 h; active compounds read low. activity change, negative = inhibition, % at 11.5 µM. 330,000 compounds, 0.2% hits. AID 504810;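 active = activity change below a set negative limit, meaning inhibition stronger than a set level, cut at about -70% in these data; inconclusive = activity change between two set negative limits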
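Freshly harvested TSHR cells receive pin-tooled compound, then EC80 TSH at 4nM final. After 2 hours at 37 deg C, antibody in lysis buffer and cAMP-d2 are added; 30 minutes at ambient temperature precede the HTRF read.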
VP16 counter – Gal4-VP16 reporter inhibition counter-screen; Drosophila S2 Gal4-VP16 UAS-luciferase, luminescence, 20 h; Potency, µM (series often up to 53.6 µM), for inactives: at the highest dose activity, negative = inhibition, usual class: inhibitors; 310,000 compounds, 3.5% hits;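 also: Gal4-VP16 expression switched on by copper sulfate through the metallothionein promoter; potency is read from the fitted curve at half-maximal effect; nearly all actives have a fitted effect of over 50% in size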
B2AR arrestin – agonists driving beta-arrestin recruitment to human beta2-adrenergic receptor; P07550; beta-arrestin recruitment to beta2AR, cell-based reporter; Potency, µM (doses to about 46.1 µM), without a hit: at the highest dose activation, most hits filed as activators; 330,000 compounds, 0.02% hits; AID 492947;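 also: potency is read from the fitted curve at half-maximal effect; 0% = DMSO controls and full agonism = EC100 isoproterenol or metaproterenol; nearly all actives have a fitted effect of over 65% in size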
Target sequence (P07550 whole entry, looked up): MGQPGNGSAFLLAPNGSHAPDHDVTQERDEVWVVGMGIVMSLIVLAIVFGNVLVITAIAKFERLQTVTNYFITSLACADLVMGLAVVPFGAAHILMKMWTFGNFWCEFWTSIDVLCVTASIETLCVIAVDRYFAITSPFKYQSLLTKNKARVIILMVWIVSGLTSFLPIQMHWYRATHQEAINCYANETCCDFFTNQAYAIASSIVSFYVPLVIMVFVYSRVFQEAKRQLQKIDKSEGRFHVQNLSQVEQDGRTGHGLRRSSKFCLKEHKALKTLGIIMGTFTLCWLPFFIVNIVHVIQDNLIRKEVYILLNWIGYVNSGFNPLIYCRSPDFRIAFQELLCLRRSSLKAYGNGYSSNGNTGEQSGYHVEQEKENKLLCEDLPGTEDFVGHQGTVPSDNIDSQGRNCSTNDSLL
ELG1 repair inh – blocks ELG1-dependent DNA repair in HEK293T cells; 330,000 compounds, 2.3% hits; HEK293T ELG1-luciferase reporter, luminescence, 16 h; DNA damage induced by 5-fluorouridine; AID 504467; Potency, µM (highest dose often 46.1 µM), inactives show at the highest dose activity change, negative = inhibition, usual class: inhibitors; also: potency is read from the fitted curve at half-maximal effect; nearly all actives have a fitted effect of over 55% in size
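Luminescence from the luciferase reporter, measured 30 min after ONE-Glo reagent at room temperature, was the read-out. Beforehand, 2,000 cells per well were exposed for 16 hr at 37 °C to 5-fluorouridine together with compound or vehicle.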
ELG1 FLuc counter – luciferase inhibition in cell-free luciferin readout for ELG1 hits | AID 624247 | Potency, µM (highest dose often 46.1 µM), for inactives: top-dose activity change, negative = inhibition, hits mostly inhibitors | 350 compounds, 3% hits | shares compounds with ELG1 repair inh | cell-free firefly luciferase luminescence counter-screen, ViewLux; also: potency is read from the fitted curve at half-maximal effect
ELG1-Luc inh – human ELG1 repair inhibition, luciferase-tagged ELG1 confirmation | Potency, µM (top dose mostly 46.1 µM), inactives show top-dose activity change, negative = inhibition, hits mostly inhibitors | AID 624248 | 670 compounds, 68% hits | shares compounds with ELG1 repair inh | HEK293T ELG1-luciferase levels, luminescence; cells co-treated with 5-fluorouridine; also: potency is read from the fitted curve at half-maximal effect; nearly all actives have a fitted effect of over 55% in size
ELG1-Luc MMS – confirmation of human ELG1 repair inhibitors, MMS stimulated; shares compounds with ELG1 repair inh; HEK293T luciferase-tagged ELG1 level, MMS stimulated; Potency, µM (highest dose often 46.1 µM), for the others: top-dose activity change, negative = inhibition, hits mostly inhibitors; 670 compounds, 53% hits; AID 624249; also: potency is read from the fitted curve at half-maximal effect; nearly all actives have a fitted effect of over 60% in size
ELG1 5FU viab – confirmation of ELG1 repair inhibitors: viability with 5FU | shares compounds with ELG1 repair inh | cell viability with 5-FU, ELG1-dependent repair | 670 tested, under 10 active | Potency, µM (top dose mostly 46.1 µM), for the others: at the top dose activity change, negative = viability loss, actives largely listed as cytotoxic;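 also: ELG1-luc HEK293T cells cotreated with 5-fluorouridine at 10 µM final; potency is read from the fitted curve at half-maximal effect; viability measured 16 h after compound addition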
ELG1 MMS viab – confirmation of ELG1 repair inhibitors: viability with MMS; 670 compounds, 33% hits; AID 624251; shares compounds with ELG1 repair inh; Potency, µM (doses to about 46.1 µM), inactives show at the highest dose activity change, negative = viability loss, usual class: cytotoxic; Cell viability with MMS, ELG1-dependent DNA repair;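 also: ELG1-luc HEK293T cells co-treated with 10 µM MMS; potency is read from the fitted curve at half-maximal effect; viability read 16 h after compound addition; nearly all actives have a fitted effect of over 60% in size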
Cell viab unstim – counter-screen for ELG1 repair inhibitors: unstimulated cell viability; 900 compounds, 8% hits; shares compounds with ELG1 repair inh; Potency, µM (top dose mostly 45.9 µM), without a hit: at the top dose activity change, negative = loss of viability, actives largely listed as cytotoxic; cell viability counter-screen, unstimulated, luminescence;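 also: potency is read from the fitted curve at half-maximal effect; compound exposure lasted 16 hours before reading; nearly all actives have a fitted effect of over 55% in size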
FLuc biochem – counter-screen for ELG1 repair inhibitors: firefly luciferase inhibition; AID 624253; Potency, µM (series often up to 57.5 µM), for inactives: at the highest dose activity, negative = inhibition, actives largely listed as inhibitors; purified firefly luciferase, luminescence counter-screen; 350 compounds, 10% hits; shares compounds with ELG1 repair inh; also: potency is read from the fitted curve at half-maximal effect
* = called active by the depositor; ? = inconclusive; . = no result shown; [ ] = dose if it differs, or a comment. Unless noted, calls follow the shape of the dose curve; as a rule, active = well fitted curve in the direction sought with a large enough effect; inconclusive = small, poorly fitted or top-dose-only effect, or another doubt; inactive = no such curve, though single readings can be large; an effect the other way counts as inactive or inconclusive. Unless noted, % is scaled to controls: 0 for no effect and ±100 for the full control effect.

SMILES	RORgamma inh	TSHR antagonist	VP16 counter	B2AR arrestin	ELG1 repair inh	ELG1-Luc inh	ELG1-Luc MMS	ELG1 5FU viab	ELG1 MMS viab	Cell viab unstim	others
O=C(/C=C\c1cn(-c2ccccc2)nc1-c1ccc2c(c1)OCCO2)N1CCOCC1	11%	7	-2%	-1%	3.3µM*	1.6µM*	?	?	?	-8%
COc1cccc(CC(NC(C)=O)C(=O)NC2CCN(c3nc(C)cc(C)c3C#N)CC2)c1OC (stereo not given)	-16%	-8	13%	4%	2.8µM*	7.9µM*	2%	?	3%	-4%
CCc1ccccc1NC(=O)CN1CCN(CC(=O)Nc2cc(C)ccc2OC)CC1	35%	6	1%	-1%	1.6µM*	?	2.2µM*	7%	2.5µM*	-7%
O=C(OCC(=O)N1CCCCC1)c1cccs1	.	-7	.	0%	?	.	.	.	.	-7%
NC(=O)C1CCN(c2nc(-c3cccc4ccccc34)cs2)CC1	.	4	.	.	.	.	.	.	.	.
COc1ccc(C#CC2C=CC(OC(C)=O)C(COC(C)=O)O2)cc1 (stereo not given)	-2%[10 µM]	.	-1%[10 µM]	.	.	.	.	.	.	.
CC(=O)c1cn(CC(=O)Nc2ccc(C)c(C)c2)c2ccccc12	?	-7	-1%	0%	2.1µM*	-10%	?	-4%	?	-4%
C[C@H]1[C@H](C)CC[C@]2(C=O)CC[C@]3(C)C(=CC[C@@H]4[C@@]5(C)C[C@@H](O)[C@H](O)[C@@](C)(CO)[C@@H]5CC[C@]43C)[C@H]12	-43%	.	?	.	.	.	.	.	.	.
COc1ccc(/C=C/c2ccc3ccccc3n2)cc1OC	.	.	.	.	.	.	.	.	.	?	ELG1 FLuc counter=36%;FLuc biochem=?
CC(/C=C/C(=O)NO)=C\[C@@H](C)C(=O)c1ccc(N(C)C)cc1	-12%	.	-16%	.	.	.	.	.	.	14µM*	ELG1 FLuc counter=119%;FLuc biochem=?
COc1cc2c(C#CCCCO)c(-c3ccsc3)oc(=O)c2cc1OC	.	3	.	0%	4.1µM*	6.3µM*	?	-1%	?	?
O=C(NC1CCCC1)c1cc(COc2ccc3ncccc3c2)on1	?	-18	5µM*	0%	2.3µM*	?	2.5µM*	-3%	3.2µM*	?	ELG1 FLuc counter=-3%;FLuc biochem=?
COc1ccc(-c2nn(-c3ccccc3)cc2C(=O)NCC(c2cccs2)N2CCOCC2)cc1 (stereo not given)	.	-10	.	0%	4.6µM*	14µM*	-1%	?	9%	-14%
O=C(Nc1nnc(Cc2ccc([N+](=O)[O-])cc2)s1)c1ccc2c(c1)OCO2	-4%	-1	2%	0%	13%	.	.	.	.	.
CN1CCN(c2ncnc3scc(-c4ccccc4Cl)c23)CC1	-32%	0	1%	0%	4.1µM*	7.1µM*	16µM*	-10%	-2%	?
O=C1CN(C(=O)COc2ccc(Cl)c(Cl)c2)c2ccccc2N1	.	-6	.	0%	?	.	.	.	.	.
CCC[C@@H]1CC2=CC(=O)CC[C@]2(C)[C@H]2CC[C@@]3(C)[C@@H](CC[C@@]34CCC(=O)O4)[C@H]12	2%	.	-2%	.	.	.	.	.	.	.
O=C(NC1CCN(C(=O)N2c3ccccc3Sc3ccccc32)CC1)c1ccccc1Cl	39%	-19	7%	-1%	-21%	.	.	.	.	.
CNC(=O)c1ccccc1	8%	.	2%	.	.	.	.	.	.	.
CC(NC(=O)NC1CCCCC1)C(c1cccs1)N1CCN(Cc2ccccc2)CC1 (stereo not given)	-15%	11	-18%	0%	0%	.	.	.	.	.
c1ccc2c(c1)ccc1ccccc12	0%	0	5%	-1%	4%	.	.	.	.	.
COc1cc2c(cc1OC)C1C(=O)c3c(O)cc4c(c3OC1CO2)C=CC(C)(C)O4 (stereo not given)	6.3µM*	.	0.89µM*	.	.	?	0.4µM*	-8%	0.4µM*	?	ELG1 FLuc counter=-4%;FLuc biochem=-3%
COc1ccc(NC(=O)CNC(=O)c2nn(-c3ccc(OC)c(Cl)c3)c(=O)c3ccccc23)c(OC)c1	1%	6	3%	-1%	5.8µM*	3.5µM*	-2%	10%	-1%	?	ELG1 FLuc counter=-3%;FLuc biochem=-13%
CCC(C)(C)n1nnnc1C(c1ccccc1)N1CCN(Cc2ccccc2)CC1 (stereo not given)	6%	-8	4%	0%	8%	.	.	.	.	.
Cc1ccc(-n2nc(CN3CCOCC3)c(-c3ccccc3)c2N)cc1Cl	-3%	-13	0%	5%	1.6µM*	1.4µM*	18µM*	?	25µM*	-1%
CCOC(=O)N1CCN(c2nc3ccccn3c(=O)c2C=O)CC1	14%	20	2%	0%	?	.	.	.	.	.
CN(Cc1ccco1)c1ccnc(-c2cccc(C#N)c2)n1	11%	.	?	.	.	.	.	.	.	.
COc1ccc(-c2nc3cnc(Oc4ccccc4)nc3n(C3CC3)c2=O)cc1	2%	.	-4%	.	.	.	.	.	.	.
